Drawing on PubChem BioAssay (NCI), this text covers growth for 9 molecules.

The panel holds about 83,000 compounds, 20% with a hit somewhere; the sample as a whole holds those more often.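 Each cell line was grown in a 96-well plate and treated with one concentration of compound for 48 hours. Values below 10 were considered active.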 A number with no mark means an inactive call. The source made the active and inactive calls.

Experiment in all cases: NCI-60 one-dose screen, 48 h (100 = growth as untreated, 0 = no growth, -100 = all killed)
Holding throughout (conditions): 10 µM

The test system of test [1] is SR leukemia.
The subject of test [2] is RPMI-8226 leukemia.
The subject of test [3] is OVCAR-8 ovarian.
The subject of test [4] is OVCAR-5 ovarian.
The subject of test [5] is OVCAR-4 ovarian.
Test [6] concerns SK-OV-3 ovarian.
Test [7] concerns IGROV1 ovarian.
Test [8] relates to OVCAR-3 ovarian.
Test [9] concerns HS 578T breast.
Test [10] deals with NCI/ADR-RES ovarian.
The test system of test [11] is T-47D breast.
Test [12] has as its system BT-549 breast.
The test system of test [13] is MDA-MB-435 melanoma.
Test [14] has as its system SW-620 colon.
For test [15], the system named is HCT-116 colon.
The subject of test [16] is HCC-2998 colon.
In test [17] the test system is KM12 colon.
Test [18] concerns MCF7 breast.

For `C[C@@H]1N=C(c2ccc(Br)cc2)Nc2nc3ccccn3c2C1=O`, the growth was 30% in [1]; 94% in [2]; 72.5% in [3]; 82.4% in test [4]; 77.5% in test [5]; 72% in test [6]. In addition, the growth in [7] was 43.1%; in [8] it was 17.3%; in test [9] it was 71.3%; in [10], 39.4%; in [11] it was 67.2%; in test [12], 49.3%. In addition, the growth in test [13] is -13% (active); in test [14], 38%; in test [15], 29.2%; in test [16] it was 69%; in test [17], 29.6%.
Turning to `Cc1cc(C#Cc2ccccc2)ccc1-n1c(/C=C/c2cc(O)ccc2O)nc2ccccc2c1=O`, the growth in test [1] is -26% (active); in [2], -18.1% (active); in test [3], 16.3%; in [4] it was -24.5% (active); in [5], 19.2%; in [6] it was -49.3% (active). Moreover, the growth in [7] was -12.6% (active); in test [8], -46.2% (active); in [9], 31.8%; in test [10] it was 6.37% (active); in [11], -16.8% (active); in [12], -11.1% (active). Further, the growth is -56.3% (active) in test [13]; 5.7% (active) in test [14]; 2.03% (active) in [18]; -43.8% (active) in [15]; -49.6% (active) in test [16]; -5.21% (active) in [17].
On to `CC(=O)OC1Oc2ccccc2-c2oc(=O)c(-c3cc(=O)oc4cc(O)ccc34)cc21` (centres undefined), for which the growth was 3.66% (active) in test [1]; 46.7% in test [2]; 89.1% in [3]; 75.8% in test [4]; 77.2% in [5]; 83.3% in test [6]. Besides, the growth in test [7] is 49.4%; in [8], 63.8%; in [9], 59.5%; in test [10] it was 75.5%; in test [11], -17.5% (active); in test [12] it was 61.4%. For the same molecule, the growth in test [13] is 86.8%; in [14], 92.2%; in test [18], 85.5%; in test [15], 87.3%; in test [17], 89.2%.
Turning to `CC(=O)/C(=C\c1ccc(Cl)cc1)c1ccccc1`, the growth is 6.01% (active) in test [1]; 19% in test [2]; 15.2% in [3]; 51.5% in test [4]; 57.7% in test [5]; 39.1% in test [6]. For the same molecule, the growth in test [7] was 28.5%; in [8], -8.06% (active); in test [9] it was 23.8%; in test [10], 30.7%; in [11] it was 47.8%; in [12], 14.5%. The growth was -35.2% (active) in [13]; 25.6% in [14]; 5.06% (active) in [15]; 3.78% (active) in test [16]; 10.1% in test [17].
Regarding `CCc1cc2n(n1)-c1ncc(C(=O)OC)cc1Oc1ccccc1-2`, the growth in [1] was 93.9%; in [2], 93.3%; in [3] it was 97.8%; in test [4] it was 105%; in [5], 100%; in test [6], 102%. In addition, the growth was 97% in test [7]; 106% in test [8]; 97% in test [9]; 103% in [10]; 75.8% in test [11]; 111% in [12]. Moreover, the growth is 103% in test [13]; 106% in [14]; 90.5% in [15]; 114% in test [16]; 102% in test [17].
`C/C(=N/NC(=O)c1sc(=S)n(C)c1N)c1cc2cc(Cl)ccc2o1`: the growth is 98.7% in test [1]; 87.3% in test [2]; 14.3% in [3]; 101% in [4]; 117% in test [5]; 102% in test [6]. The growth in test [7] is 51.6%; in test [8], 110%; in test [9], 5.99% (active); in test [10], 104%; in [11], 80.4%; in test [12] it was 113%. For the same molecule, the growth was 95.7% in [13]; 44.3% in test [14]; 82.7% in test [18]; 103% in [15]; 88.2% in test [17].
Turning to `Nc1cc2c(cc1Cl)-c1ccc(Cl)cc1C2=O`, the growth in test [1] was 109%; in [2] it was 88.8%; in [3], 92.1%; in test [4], 100%; in [5], 98.8%; in test [6] it was 98.6%. For the same molecule, the growth in test [7] is 107%; in test [8], 104%; in [9], 97.3%; in [10], 99.5%; in [11], 59.6%; in test [12] it was 100%. In addition, the growth is 103% in test [13]; 95.8% in test [14]; 76.4% in test [15]; 101% in test [16]; 96.4% in [17].
Consider `O=C(N/N=C/c1ccccc1O)c1ccccc1`, for which the growth in [1] is 16.9%; in test [2] it was -30.3% (active); in test [3], 21.7%; in test [4], 47%; in test [5], 21.4%; in test [6], 40.3%. For the same molecule, the growth in test [7] was 22.1%; in test [8], 10.9%; in test [9] it was 82.9%; in test [10] it was 13.4%; in test [11], 25.5%; in test [12], 60.4%. Also, the growth in test [13] was 56.7%; in [14], 42.2%; in test [18], 3.31% (active); in test [15] it was 14.9%; in test [17], 35.4%.
Regarding `Cc1cccc2c1O/C(=C\c1ncc([N+](=O)[O-])n1C)C2=O`, the growth was 9.3% (active) in [1]; -13% (active) in test [2]; -21.3% (active) in test [3]; -15.7% (active) in test [4]; -2.81% (active) in [5]; -17.5% (active) in test [6]. The growth was -18.1% (active) in test [7]; -12.2% (active) in test [8]; -23.9% (active) in test [9]; 2.37% (active) in [10]; 89.7% in test [11]; -53.7% (active) in test [12]. In addition, the growth was -54.1% (active) in [13]; -11.6% (active) in test [14]; -66.6% (active) in test [15]; -73.1% (active) in test [16]; -50.6% (active) in test [17].
